# Screening results as filed in PubChem BioAssay.
# Compounds with a hit are over-represented: about 1.7% of the library has one in this group of screens.
# PTHR1 agonist = qHTS for PTHR1 Agonists: Primary Screen; Parathyroid hormone/parathyroid hormone-related peptide receptor (Homo sapiens), Q03431; HEK293 GP2 PTHR1 cells, GloSensor cAMP luminescence, 1 h; Potency, µM (highest dose often 115 µM), without a hit: at the top dose activation, hits mostly activators; hit rate 0.075% among 410,000; AID 743266, 2014; also: nearly all actives have a fitted effect of over 55% in size
#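 HEK-293-derived GP2 cells expressing PTHR1 and a GloSensor cAMP reporter, 3,000/well, plated overnight, given luciferin plus IBMX (each 0.5 mM as added) for 1 h at 37 °C, then compound for 1 h at 37 °C. Luminescence was read after 15 min at room temperature.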
# GLP1R inv ag = qHTS of GLP-1 Receptor Inverse Agonists (Inhibition Mode); Glucagon-like peptide 1 receptor (Homo sapiens), P43220; HEK293 GLP-1R CRE-luciferase, luminescence, 24 h; GLP-1R form is constitutively active; Potency, µM (top dose mostly 38.3 µM), for the others: top-dose activity change, negative = inhibition, actives largely listed as inhibitors; hit rate 1.6% among 410,000; also: % is scaled to controls: 0 for no effect and ±100 for the full control effect; nearly all actives have a fitted effect of over 55% in size
#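 Constitutively active GLP-1R drives a cAMP-responsive luciferase in stably transfected HEK293 cells; test compounds are added after overnight (12 h) attachment and left 24 hr, and signal loss in luminescence marks inhibition.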
# GLP1R cytotox = qHTS of GLP-1 Receptor Inverse Agonists: Cytotox Screen; AID 624418, 2012; Potency, µM (highest dose often 38.3 µM), without a hit: at the top dose activity change, negative = inhibition, hits mostly inhibitors; HEK293 cAMP-luciferase reporter cells, luminescence, 24 h; hit rate 0.13% among 410,000;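 also: loss of luciferase light is scored as toxicity; % is scaled to controls: 0 for no effect and ±100 for the full control effect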
#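 Cells in DMEM/10% Nu serum/1% pen-strep, 1536-well format. Pre-incubated 12 h, dosed with 23 nL compound, incubated a further 24 h. Luciferase detection, 12 min at room temp, luminescence.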
# GLP1R ag = qHTS of GLP-1 Receptor Agonists; HEK293 GLP-1R CRE-luciferase, luminescence, 4-6 h; cells express a hypersensitive GLP-1R form; Glucagon-like peptide 1 receptor (Homo sapiens), P43220; hit rate 0.007% among 380,000; Potency, µM (doses to about 45.6 µM), inactives show at the top dose activation, hits mostly activators; also: % of control where 0% means no effect
# RGS4 inh = Inhibitors of Regulator of G Protein Signaling (RGS) 4: qHTS | Potency, µM (series often up to 114 µM), without a hit: at the highest dose activity change, negative = inhibition, hits mostly inhibitors | Regulator of G-protein signaling 4 (Homo sapiens), P49798 | Transcreener GDP fluorescence polarization, RGS4-accelerated GTP hydrolysis | hit rate 0.039% among 390,000; also: % is scaled to controls: 0 for no effect and ±100 for the full control effect; nearly all actives have a fitted effect of over 75% in size
# Target sequence (P49798 whole entry, looked up): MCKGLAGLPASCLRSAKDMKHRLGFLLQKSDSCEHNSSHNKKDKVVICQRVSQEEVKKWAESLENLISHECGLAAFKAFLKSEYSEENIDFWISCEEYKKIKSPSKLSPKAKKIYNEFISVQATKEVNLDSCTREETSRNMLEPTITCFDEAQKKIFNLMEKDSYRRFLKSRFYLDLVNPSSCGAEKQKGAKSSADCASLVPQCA
#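 MLSMR compounds (23 nl, pin-transferred) preincubated 10 min at room temperature with a 500nM (2x) first reagent, then RGS4 at 900nM (2x) plus Transcreener GDP mix added; fluorescence polarization (620/688 nm) read before and after 90 min at 30 °C.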
# Active calls of the source: *; i = inactive; ? = inconclusive; nt = not tested or not shown; [ ] = dose if it differs, or a comment. Calls follow the shape of the dose curve; as a rule, active = well fitted curve in the direction sought with a large enough effect; inconclusive = small, poorly fitted or top-dose-only effect, or another doubt; inactive = no such curve, though single readings can be large; an effect the other way counts as inactive or inconclusive. Potency is read from the fitted curve at half-maximal effect.
SMILES,PTHR1 agonist,GLP1R inv ag,GLP1R cytotox,GLP1R ag,RGS4 inh
COC(=O)c1ccc(N2C(=O)CC(SCC(=O)Nc3ccc(OC)cc3)C2=O)cc1 (stereo not given),i,11%,0%,0%,-44%
Cn1c(-c2ccccc2)c(/C=N/NC(=O)c2ccc(O)cc2)c2ccccc21,-39%,7.1µM*,-20%,12%,9%
C[C@@H]1CCCCO[C@H](CN(C)Cc2ccc3c(c2)OCO3)[C@@H](C)CN([C@H](C)CO)C(=O)c2cc(NC(=O)c3ccccc3)ccc2O1,-9%,?,1%,-8%,nt
O=C(NC1CCN(Cc2ccccc2)CC1)c1cn(-c2ccccc2)nc1-c1cccnc1,i,?,?,17%,4%
CC1CC(C)CN(C(=O)CN2C(=O)NC3(CCCCCCC3)C2=O)C1 (stereo not given),-58%,-17%,1%,-4%,4%
CCN(CC)C(=O)CSc1nc2ccccc2c(=O)n1CC1CCCCC1,-22%[57.5 µM],5.6µM*,-9%,16%,-32%
CC1(Cc2ccc(F)cc2)C(=O)Nc2ccc(S(=O)(=O)NC3CCCCC3)cc21 (stereo not given),-6%,-4%,-9%,6%,nt
CCOC(=O)[C@]12CCCC=C1N(Cc1ccccc1)C(=O)[C@H](CC(=O)N1CCN(C(=O)c3ccco3)CC1)C2,-24%,-18%,-3%,nt,nt
CC(C)(C)CC(C)(C)NCC(O)COc1c(F)cc(Br)cc1F (stereo not given),-12%,10µM*,-5%,-20%,-25%
COc1ccccc1Nc1c2c(nc3ccccc13)CCC2,i,?,?,5%,-16%
CCN(CC)CCNC(=O)c1ccc(NC(=O)COc2ccc3c(c2)CCC3)cc1,22%,4.5µM*,-16%,7%,-4%
CCCCN(C)CCNC(=S)Nc1ccc2nc(N3CCN(CC)CC3)cc(C)c2c1,24%,1.1µM*,5µM*,11%,-3%
COc1ccc2nc(C)cc(Nc3ccc(N4CCOCC4)cc3)c2c1,0%[57.5 µM],?,?,-1%,27%
CCOc1ccc(N2C(=O)C(CC(=O)Nc3ccc(F)cc3)N(Cc3ccccn3)C2=S)cc1 (stereo not given),i,10µM*,-5%,13%,6%
COc1ccc(-c2nnn3c2nc(NCc2ccc(C)cc2)c2ccccc23)cc1,i,3%,-9%,0%,6%
O=S(=O)(Nc1ccc(-c2ccc(N3CCCCC3)nn2)cc1)c1ccc(OC(F)(F)F)cc1,-7%,11µM*,-21%,nt,8%
CCOC(=O)c1cc(C)n(Cc2cccc(OC)c2OC)c1C,-26%[57.5 µM],4µM*,4%,2%,-10%
CCc1ccc(NC(=O)CN2C(=O)C(c3ccc(C)cc3)=NC23CCCCC3)cc1,-9%,11µM*,0%,nt,-2%
CCOC(=O)/C(=N/Nc1ccc(Br)cc1)N1CC(C)OC(C)C1 (stereo not given),-12%,2.5µM*,-3%,14%,2%
[O-]/C(=C(\C(=S)Nc1ccc(SC(F)F)cc1)[n+]1ccccc1)c1cc(Cl)ccc1Cl,-33%,6.3µM*,-11%,11%,-18%
CCCOc1ccc(-c2cn3ccccc3n2)cc1,-82%,7.1µM*,12%,-3%,10%
Cc1ccc(NC(=S)NC(=O)C2CC2)cc1Cl,-15%,10µM*,?,-6%,-25%
COc1cc(-c2cc(C(=O)NCc3ccco3)c3ccccc3n2)cc(OC)c1OC,-58%,?,?,5%,-29%
